# Experimental data reported in PubChem BioAssay AID1508600 (Functional Genomics Laboratory (NCATS/FGL), 2020).
# In all, about 53,000 sequences went through this assay and about 3,700 (7%) were called active. This is one part of a sample in which actives are shown more often than they occur. Values without a mark were called inactive.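 Rule for the calls: active = gene knockdowns whose robust z-score for IL-1 alpha signal is at least 2 or at most -2, so actives lie on both sides; inactive = the rest.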
# Assay: Components of the Cytosolic LPS Sensing Pathway: Gene Identification via Genome-wide siRNA Screen;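 note: robust z of the log signal after scaling to non-targeting control siRNA wells of the plate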
# Settings: RAW264.7 macrophages, IL-1a HTRF, actives lie on both sides, screened at 100 nM (by protocol), cells primed 5 h with Pam3CSK4 first
# Outline: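 Read-out: IL-1a HTRF on supernatant, divided by plate negative-control median ×100, log-transformed and converted to robust z-score. Cells were RAW264.7 given 100 nM siRNA, Pam3CSK4-primed 5 hours, then LipidA-transfected 24 hour.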
row,Sequence,z-score
1,GGAGACAAACUCAAAACUGTT against Lyplal1,-1.12
2,CCUGUCCAGGGUUUGACCATT against Man2c1,-1.12
3,GGGAGCUAAUGAGCAAGGATT against Galk1,2.5 (active)
4,GCAGUAGCGACGAAGGAUGTT against Rnf113a2,-2.12 (active)
5,CGAUAUCUUACUUCUUUUGTT against E030011O05Rik,0.952
6,GGUCAACCUUGAACUAAUATT against Dhx57,0.452
7,GCGAUUCCUAGAGCUGAGCTT against Git1,-2.5 (active)
8,ACCAGCACGACAGAUGCUATT against Pla2g12a,3.15 (active)
9,GCCUGUAUAGAUGCUAUUCTT against Setd1a,-0.894
10,GUACCAGAAGUGAGUUCAGTT against Leap2,-2.97 (active)
11,GGAAGACAACAACCUAGAATT against Rpn1,-0.894
12,GGUAACAAUCACCAUAUUCTT against 1700029F12Rik,-1.94
13,CCAUACAUAAAAAGCCGCCTT against Il1rl1,1.29
14,GGCAUGGAAGGCUAAACAGTT against Slc25a17,-1.98
15,CCCAGCUUUUCAACUUGCUTT against Tmc4,-1.19
16,CCUGGUACAAUCAAACUGCTT against Rnf222,0.516
17,GGUCUUCAGCACCUUUGAATT against Ccl2,-0.903
18,GGCUCAUGAGAAGACACACTT against Zbtb17,0.204
19,GGAGAGCUGGUGUUUUAGATT against Tnfrsf17,2.74 (active)
20,GGAGAGGAAAAUUGUAUUUTT against Alox12,-0.037
21,GGACAAACAGCUUCAAGAUTT against Psmd2,-2.26 (active)
22,CCCUCUCUACGAUGACUCUTT against Parm1,-2 (active)

row,Sequence,z-score
1,CCUUCUUUAUAGGUAUGACTT against Klhl36,0.91
2,GGAGAAAUUUAAGAAGAGUTT against Xrcc5,0.674
3,GCGCAUCUAUGAAAAAACATT against Cerk,-0.471
4,GGUAUCCUGAUUGUUGAGUTT against Fam228a,1.18
5,CCACCGGAUCGAAGACAGUTT against Tanc2,-1.28
6,GGACUUGGUUUAUGAAACATT against Kif9,-1.33
7,GCAUUUUAGACUCAGAAUCTT against Car3,-0.047
8,GGGACUUUGAUUUUGAGAGTT against Ppp1r3f,-1.58
9,GGGAGUGAAUGUUUCACAUTT against Tmem116,-1.56
10,GGACAACCUUUACUUCUCUTT against Rhox9,-2.78 (active)
11,GCUCUUGCUACUUUUUUCUTT against Olfr823,-0.108
12,GGUUGUGAUCAAUUAUUCATT against Evl,1.27
13,GCACGAUGUCUCAGCUCUATT against Nipal3,-2.89 (active)
14,GGAGUCGAAUCUUCUCUAATT against Taco1,-1.07
15,GGUCUUCUUCGUGUUCAUCTT against Olfr281,-0.0815
16,GCAGGAGUAUUGCCAAGGATT against Csf1,-0.404
17,GCCAGUUUCCAGUCCUUGUTT against Dppa5a,-0.2
18,CCGGAGGUUCCAACAAACUTT against Dlx1,-0.591
19,GGCAUUCUGAAAACAACUCTT against Hvcn1,2.02 (active)
20,GGUGAAAUCCAGGAGUUUUTT against Rnd3,2.02 (active)
21,GGUGUGCCUAUGUUAUAGUTT against Slc13a5,-0.982
22,GCAGUAAAUGUCCCAUCCGTT against Caskin1,-1.28

row,Sequence,z-score
1,GCACAAAUGGGAAUACGACTT against Klhl36,-0.94
2,GGUCAUGUCCAUCCCAAAGTT against Ficd,1.15
3,GCCUUGGAUAAACCAGACGTT against Mfsd4a,-2.38 (active)
4,GGUGUUGAGAUCCACAAGGTT against Tceanc2,-2.44 (active)
5,GCCUCUAUUCUACACCACATT against Gpr137,-2.1 (active)
6,GCUUGGACUGGAGUGAAGCTT against Map6d1,-2.4 (active)
7,GCACUAUCCACAUGCACAUTT against Olfr1281,0.469
8,GGCAAAUCAUUGAUCAGAATT against Mtrf1,-0.214
9,GCAGGUUCAGGCAGUAAUUTT against Kpna4,3.78 (active)
10,CCACACCAGAGGUCUUUGATT against Pde4dip,-1.74
11,GGUGGAGAUCCGAAAGCAUTT against Ltk,0.597
12,GGUGGAAUAUAUUGAGUAUTT against Fam199x,0.251
13,UCGAUAGCCUCAAUCAGCATT against Zfp58,-1.99
14,GGAUCCAGAACUAAAAAUCTT against Pcdhga2,0.193
15,GGAUCAAACAAAUCAUCAATT against Plscr4,-0.895
16,GGAGAUCACAGCAAUCCGATT against Ccna1,-1.01
17,CCCAGGUGUAUUUUACAUATT against D10Wsu102e,-0.00657
18,GUUCACACACGAAUUUGACTT against H2-Oa,-2.32 (active)
19,GCUGCCUCUCACCAAGUAUTT against Creb3l3,-1.43
20,GGUGAAAUGAGAAUACUUGTT against Erap1,1.07
21,GGAACCCUUUUCAAAAGAGTT against Bclaf3,0.112
22,GGAACAAGAACAAGUUGAGTT against Spa17,0.389

row,Sequence,z-score
1,GGAGGAUGCAAUUUUUAACTT against Sult1e1,0.771
2,GGAGAAUGGUUCAUAUCUGTT against Trmt44,-0.849
3,GGAAUGAUGAAGAGUGUCCTT against Btla,-0.0564
4,GGAUUUGAGGUUUUAGGAATT against Qtrt2,-0.0174
5,GGAAGAGAGAGACAAGGAUTT against Dap,1.38
6,CGAGGAGUGGUAUUUUUACTT against Slc34a1,0.0248
7,GGGCUCUUGCCAGAAAACGTT against Rsph3a,-0.524
8,GGAGAUCAGCAGUUCAUUUTT against Csprs,-1.66
9,GCCGGCAGUAAAGAUUCAUTT against Cog2,0.938
10,GGACUUUCUUAACUACACUTT against Slc2a3,0.865
11,CGCAGAUGAUUAAGUUGGUTT against Olfr1000,0.961
12,GCUAAAUUACACAUUGACCTT against Vcam1,0.226
13,GGCACAAUUGAGGAGCGUATT against Ino80,-1.27
14,GGAAGACCUUGUGUUUGCATT against Mmp13,-0.692
15,GGGAUAGUUACCUAAGACATT against Adarb2,0.593
16,GGAAAGCAAGUCGUAAGCCTT against Mrps10,-0.755
17,CGGUAGCCAUAUUAAUAUCTT against Spink2,0.417
18,GGCCCAUCACUUACUAAAGTT against Exoc3l,0.224
19,GAUCCCUGGAUUGUGGAGUTT against 2310057N15Rik,0.26
20,GGCUGGUUUACAACAGAACTT against Pla2g15,-0.647
21,GUACCUGAACUCAACUGAGTT against Ffar2,-0.0572
22,GCGCAAAGAUGGCUAUUGCTT against Adamts3,1.42

row,Sequence,z-score
1,GGCUGAAAAUGGGAAGCUUTT against Gm5069,0.0536
2,GCCAGUGUUGGUUAUAAAATT against Isg15,0.673
3,GACAAGGCUUCAUAAAAAGTT against Qrich1,-0.312
4,GGGAACUUUCCUCAAGUCUTT against Phactr3,0.107
5,GGAACCUAUUGCUGUUUUATT against Map2k3,-0.756
6,CCAUAUUUUACCCAAAAGCTT against Prune1,-1.04
7,GGCCAUCCAGAAUUACAUGTT against Vash2,1.08
8,GGUCAAUAUCCUCGGACAUTT against Hsd17b13,-0.386
9,CUGUAAGGCGGAUAAGACCTT against Pantr1,-1.42
10,GCCAUGUUCUUUGCUCCCATT against Pigl,-1.8
11,GGAGCAUUUUAUUCAGAUGTT against Rad23b,2.22 (active)
12,GCUCAACACUCGACAUUGUTT against Rrm1,-2.56 (active)
13,GGAGCUUUCUCAGAGGUGUTT against Camk1g,-1.47
14,GCUGUUGAUUGUAAGCAAUTT against Mtap,0.0958
15,GGAAAUUGGAGAUUUUUCCTT against Ccdc54,-1.02
16,GGAGUGUGUGCUUUUAAAATT against Rabggta,0.248
17,GGACUUUUGGCACUCUUAUTT against Snx10,0.127
18,GGUUGUCGCCAGAAUCAAGTT against Slc9a3r2,2.28 (active)
19,GCUUAUAAAAGACUUACUGTT against Sec24b,0.414
20,GGCUUUUGAUGAGGUAAAATT against Plekho2,-1.12
